Assay outcomes deposited in PubChem by National Center for Advancing Translational Sciences (NCATS).
A selection: hits, their analogues and other compounds. The true share with any hit is near 2.8%.
WRN helicase inh: qHTS for Inhibitors of WRN Helicase; Potency, µM (series often up to 114 µM), for the others: at the top dose activity change, negative = inhibition, usual class: inhibitors; 0.46% of 360,000 active; WRN helicase unwinding, fluorescent forked duplex, kinetic; AID 651768, 2012; Bifunctional 3'-5' exonuclease/ATP-dependent helicase WRN (Homo sapiens), Q14191; further: potency means the concentration at half of the fitted maximal effect; on the % scale 0 is the no-effect control and ±100 the full control effect; nearly all actives have a fitted effect of over 55% in size
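Primary qHTS, 1536-well format. 20 nM WRN + compound, 15 min RT; start with 100 nM forked fluorophore/quencher duplex, 2 mM ATP (final); kinetic read ex 525/em 598 nm.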
PI5P4K alpha inh: qHTS for Inhibitors of phosphatidylinositol 5-phosphate 4-kinase (PI5P4K); 1.2% of 330,000 active; max response, %; PI5P4Kalpha enzyme, ADP-Glo luminescence, 60 min; hits give low values; active means max response of -50% or lower; inconclusive means between -30% and -50%; inactive means -30% or higher; further: value at the top dose of about 77 µM; on the % scale 0 is the no-effect control and ±100 the full control effect
Target sequence (P48426 whole entry, looked up): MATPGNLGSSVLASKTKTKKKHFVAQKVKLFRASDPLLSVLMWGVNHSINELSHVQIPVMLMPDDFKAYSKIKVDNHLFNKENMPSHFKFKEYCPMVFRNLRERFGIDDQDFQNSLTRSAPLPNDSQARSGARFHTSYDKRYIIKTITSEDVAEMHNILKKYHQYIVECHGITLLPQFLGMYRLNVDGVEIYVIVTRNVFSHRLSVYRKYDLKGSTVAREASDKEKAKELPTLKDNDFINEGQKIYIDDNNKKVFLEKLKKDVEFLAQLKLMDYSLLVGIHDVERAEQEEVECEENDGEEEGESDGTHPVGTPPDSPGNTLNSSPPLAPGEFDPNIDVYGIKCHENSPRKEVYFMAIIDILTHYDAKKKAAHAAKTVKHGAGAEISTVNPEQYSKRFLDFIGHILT
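qHTS, 1536-well: enzyme/substrate mix, compound by pin tool, 5 microM ATP final; RT 60 min; ADP-Glo reagents 1 (45 min) then 2 (30 min); luminescence.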
POLK inh: qHTS for Inhibitors of Polymerase Kappa; 0.53% of 400,000 active; Potency, µM (titrated, usually from 107 µM), without a hit: at the top dose activity, negative = inhibition, actives largely listed as inhibitors; AID 588579, 2011; DNA polymerase kappa (Homo sapiens), Q9UBT6; purified Pol kappa, fluorescent DNA synthesis assay, 10 min; further: potency means the concentration at half of the fitted maximal effect; on the % scale 0 is the no-effect control and ±100 the full control effect
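Here, compound and 10 nM enzyme are combined for 15 min at room temperature; adding 50 nM substrate (final) starts DNA synthesis, tracked by fluorescence at 0 and 10 min against buffer-only wells.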
Pol beta inh: qHTS Assay for Inhibitors of DNA Polymerase Beta; Pol beta primer extension/strand displacement, fluorescence kinetic; 1.3% of 340,000 active; Potency, µM (highest dose often 114 µM), for inactives: at the highest dose activity change, negative = inhibition, usual class: inhibitors; AID 485314, 2010; further: potency means the concentration at half of the fitted maximal effect; on the % scale 0 is the no-effect control and ±100 the full control effect
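Preincubation: enzyme (10 nM) with compound, 15 min, RT. Reaction: substrate added to 50 nM final. Reads: 0 and 10 min. Analysis: normalized, Hill fit.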
POLH inh: qHTS for Inhibitors of Polymerase Eta; 1.2% of 390,000 active; recombinant Pol eta, fluorescent DNA replication assay; Potency, µM (doses to about 114 µM), for inactives: at the top dose activity change, negative = inhibition, usual class: inhibitors; further: potency means the concentration at half of the fitted maximal effect; on the % scale 0 is the no-effect control and ±100 the full control effect
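Fluorescent replication assay: 50 nM final substrate added after a 15 min room-temperature compound preincubation with 10 nM enzyme. Signal taken at 0 min and again at 10 min.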
Pol iota inh: qHTS for Inhibitors of Polymerase Iota; DNA polymerase iota (Homo sapiens), Q9UNA4; Pol iota fluorescent replication assay, 10 min; Potency, µM (highest dose often 115 µM), inactives show top-dose activity, negative = inhibition, hits mostly inhibitors; 1% of 390,000 active; AID 588590, 2011; further: potency means the concentration at half of the fitted maximal effect
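Pol iota at 10 nM preincubated 15 min with compounds at room temperature; reaction started with fluorescent substrate, 50 nM final. Fluorescence read kinetically at 0 and 10 min; buffer-only wells as negative control.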
The depositor's hits bear a star; ? = inconclusive; · = no result given; [ ] = another dose, or the depositor's remark. Unless noted, the call rests on the fitted dose curve; in most records, active means well fitted curve in the direction sought with a large enough effect; inconclusive means small, poorly fitted or top-dose-only effect, or another doubt; inactive means no such curve, though single readings can be large; an effect the other way counts as inactive or inconclusive.

SMILES	WRN helicase inh	PI5P4K alpha inh	POLK inh	Pol beta inh	POLH inh	Pol iota inh
CCN(CC)C(=O)CN(c1ccc2c(c1)OCO2)S(C)(=O)=O	-5%	·	-1%	89µM*	14%	?
CCC1(c2ccccc2)NC(=O)N(CC(=O)N2CCN(S(=O)(=O)c3ccccc3)CC2)C1=O (centres undefined)	3%	-65*	1%	-2%	-15%	-9%
COc1cc(/C=C2/C(=O)N(c3ccc([N+](=O)[O-])cc3)N=C2N2CCOCC2)ccc1O	2%	-14	-9%	-10%	?	0.89µM*
COc1ccc(-c2nc3ccccc3c(=O)n2N)cc1	-3%	1	-12%	56µM*	9%	20%
Cc1cccc(CNC(=O)c2ccc(C)c(-n3c(C)nc4cccnc43)c2)c1	·	·	-5%	17%	-12%	17%
CCOC(=O)c1ccc(NC(=O)Cn2nc3c4ccccc4n(Cc4cccc(F)c4)cc-3c2=O)cc1	·	·	7%	-3%	-8%	16%
CCCOc1ccc(C(=O)N(Cc2ccco2)Cc2ccco2)cc1	·	·	-6%	9%	?	-1%
C/C(=N\NC(=O)c1ccc(-c2ccccc2)cc1)C1C(=O)c2ccccc2C1=O	?	-18	-5%	-9%	32µM*	?
COc1ccc(N=C2NC(=O)/C(=C/C=C/c3ccccc3)S2)cc1	-11%	-1	-5%	37%	-16%	142%
COc1cc(/C=N/NC(=O)c2ccc(NS(=O)(=O)c3cccs3)cc2)cc(OC)c1O	-13%	-60*	-8%	·	-28%	-27%
O=C(/C=C1\SC(=O)NC1=O)Nc1ccc(C(=O)O)cc1	-2%	?	-21%	7%	-16%	?
CCOC(=O)c1ccc(NC(=O)c2c(N3CCCC3=O)c3cc(OC)ccc3n2C)cc1	·	·	-11%	-1%	-11%	9%
CCCCC[C@H](O)/C=C/C1=C(C/C=C\CCCC(=O)O)C(=O)CC1	·	·	5%[19.4 µM]	·	·	·
O=C(OCc1nnc(-c2ccccc2)o1)c1ccc([N+](=O)[O-])s1	31%	1	-33%	·	56µM*	?
Cc1ccc(Cc2c(C)nc3nc(SCC(=O)NC4CCC(C)CC4)nn3c2C)cc1 (centres undefined)	·	·	2%[60.1 µM]	6%	-18%	15%
CCOc1ccccc1NC(=O)C(OC(=O)c1ccc(NC(=O)CC#N)cc1)c1ccccc1 (centres undefined)	-15%	?	-30%	·	?	?
O=C(O)CN1C(=O)/C(=C\c2cccc(OCc3ccccc3)c2)SC1=S	-9%	-1	-17%	-1%	-17%	-28%
COc1cccc(-c2noc(-c3cc(C(C)C)[nH]n3)n2)c1OC	·	·	-12%	?	-15%	1%
CCOc1ccc(NC(=O)CSc2nc3nc(C)c(Cc4ccccc4)c(C)n3n2)cc1	·	·	-1%[60.1 µM]	-23%	-27%	-14%
Cc1ccc2nc(C)cc(SCC(=O)N/N=C/c3ccco3)c2c1	-13%	1	-14%	40µM*	8%	-16%
CC(C)c1nc2sc3c(SCC(=O)NCc4ccco4)ncnc3c2c2c1CCC2	?	?	79µM*	22µM*	6.3µM*	?
Cc1ccc(NC(=O)CN2C(=O)S/C(=C\c3ccc(-c4cccc(C(=O)O)c4C)o3)C2=O)cc1	·	·	·	100µM*	·	·
CS(=O)(=O)N1CCC(C(=O)NCc2ccco2)CC1	-3%[11.6 µM]	·	-7%	4%	?	50µM*
COc1ccc(/C=C2/C(=O)N(c3ccccc3)N=C2C)cc1Br	-17%[11.6 µM]	4	3%	18%	?	1.3µM*
COc1cccc(-c2oc3ccc(C)cc3c(=O)c2O)c1	·	·	-20%	-12%	-17%	-16%
